PubChem BioAssay AID2639 (National Center for Advancing Translational Sciences (NCATS), 2010)
Activity calls are given as the source filed them. Calls follow the shape of the full dose curve.

Assay: Platelet Aggregation Secondary Assay for Inhibitors of Platelet Integrin alphallb-beta3
Conditions: platelet-rich plasma, ADP-induced aggregation, absorbance 563 nm
From the text: NIH Molecular Libraries Probe Production Network [MLPCN] NIH Chemical Genomics Center [NCGC] MLPCN Grant: 1 R03 MH083257-01 Assay Provider: Barry Coller, Rockefeller University NCGC Assay Overview: The alphaIIbbeta3 receptor plays a vital role in hemostasis and thrombosis, where receptor deficiency causes the hemorrhagic disorder, Glanzmann thrombasthenia, and uncontrolled receptor activation causes thrombosis and blood vessel occlusion. Small molecule inhibitors of alphaIIbbeta3, tirofiban and eptifibatide, have undesirable side effects thought to arise from conformational changes in alphaIIbbeta3. These changes transiently activate the receptor to cause spontaneous platelet aggregation and thrombus formation. […] This secondary assay measures platelet aggregation (Blue et al., 2008). Platelets are induced to aggregate and aggregation is tracked by the change in absorbance over time. Inhibitors of alphaIIbbeta3 block platelet aggregation and decrease the rate of change in absorbance.
NCGC Assay Protocol Summary: Untreated 96-well polystyrene plates (Nunc, Rochester, NY) were blocked for at least 1 hour with HBMT (138 mM NaCl, 12 mM NaHCO3, 10 mM HEPES, 2.7 mM KCl, 0.4 mM NaH2PO4, 0.1% glucose, 0.35% BSA, pH 7.4). Compounds (33 uL in HBMT) and citrated platelet-rich plasma (67 uL) were added to the wells. After plates equilibrated at 37 C in the plate reader (SpectraMax; Molecular Devices, Sunnyvale, CA) for 10 minutes, aggregation was initiated by adding ADP (5 uM final concentration; Chrono-Log Corp, Havertown, PA). Absorbance (Abs) was measured at 563 nm every 10 seconds with 3 seconds of shaking between determinations for 8 minutes. Reference Blue R, Murcia M, Karan C, Jirouskova M, and Coller BS. Application of high-throughput screening to identify a novel alphaIIb-specific small- molecule inhibitor of alphaIIbbeta3-mediated platelet interaction with fibrinogen. Blood. 2008, 111(3):1248-56

Compound	Potency	outcome
O=C(Nc1cccc(-c2nn3c(=O)cc(N4CCNCC4)nc3s2)c1)C1CCNCC1	8.6 µM (active)	
O=c1cc(N2CCNCC2)nc2sc(-c3ccncc3)nn12	3.1 µM (active)	
O=c1cc(N2CCNCC2)nc2sc(-c3cccc(-c4ccnc(F)c4)c3)nn12	8.4 µM (active)	
Nc1ncc(-c2cccc(-c3nn4c(=O)cc(N5CCNCC5)nc4s3)c2)cn1	10.1 µM (active)	
CCc1nn2c(=O)cc(-c3ccncc3)nc2s1		inactive
O=C(O)c1cc(-c2cccc(-c3nn4c(=O)cc(N5CCNCC5)nc4s3)c2)cs1		inactive
O=C(O)c1cccc(-c2cccc(-c3nn4c(=O)cc(N5CCNCC5)nc4s3)c2)c1		inactive
O=c1cc(N2CCNCC2)nc2sc(-c3cccc(-c4ccncc4)c3)nn12	8 µM (active)	
O=C(Nc1cccc(-c2nn3c(=O)cc(N4CCNCC4)nc3s2)c1)c1ccon1		inactive
Cc1noc(C)c1-c1cccc(-c2nn3c(=O)cc(N4CCNCC4)nc3s2)c1		inactive
NCCC(=O)Nc1cccc(-c2nn3c(=O)cc(N4CCNCC4)nc3s2)c1	1.6 µM (active)	
O=c1cc(N2CCNCC2)nc2sc(Cc3ccccc3)nn12	13.9 µM (active)	
NCC(=O)Nc1cccc(-c2nn3c(=O)cc(N4CCNCC4)nc3s2)c1	0.163 µM (active)	
CNCC(=O)Nc1cccc(-c2nn3c(=O)cc(N4CCNCC4)nc3s2)c1		inactive
CC(C)(C)c1nn2c(=O)cc(N3CCNCC3)nc2s1		inactive
C[C@H](N)C(=O)Nc1cccc(-c2nn3c(=O)cc(N4CCNCC4)nc3s2)c1	0.916 µM (active)	
O=C(O)c1ccc(-c2nn3c(=O)cc(N4CCNCC4)nc3s2)cc1	5.4 µM (active)	
O=C(Nc1cccc(-c2nn3c(=O)cc(N4CCNCC4)nc3s2)c1)c1ccncc1	1.5 µM (active)	
Nc1ccc(-c2cccc(-c3nn4c(=O)cc(N5CCNCC5)nc4s3)c2)cc1	1.9 µM (active)	
NC(=O)c1ccc(-c2cccc(-c3nn4c(=O)cc(N5CCNCC5)nc4s3)c2)cc1	1.6 µM (active)	
COCc1nn2c(=O)cc(N3CCNCC3)nc2s1		inactive
CCc1nn2c(=O)cc(N3C(C)CNCC3C)nc2s1 (stereo unspecified)		inactive
C[C@@H](N)C(=O)Nc1cccc(-c2nn3c(=O)cc(N4CCNCC4)nc3s2)c1	5.9 µM (active)	
O=C(O)CNc1cccc(-c2nn3c(=O)cc(N4CCNCC4)nc3s2)c1	12.7 µM (active)	
O=C(O)c1ccc(-c2cccc(-c3nn4c(=O)cc(N5CCNCC5)nc4s3)c2)cc1	11.4 µM (active)	
CCc1nn2c(=O)cc(NC3CNC3)nc2s1		inactive
